Experimental findings from the supplement of paper PMC7156485 are described below.

Unmarked numbers belong to inactive results.
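Note: TDF is a line of transformed human dermal fibroblasts of mesenchymal origin.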

This test has as its system HCC1569. Description: H1.0 immunofluorescence intensity relative to DMSO (% of DMSO); higher = stronger H1.0 induction, active = 140 or more. The note with it: concentration: 10 µM; 24 h. Summed up:
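Cell number or H1.0 nuclear intensity appears as percent of the plate control, based on the median of replicates. Measurements came from HCC1569 and TDF cells exposed in triplicate to compounds at 10 µM for 24 h at 37 °C, then imaged in six fields per well at ×10. Positional effects were smoothed out of HCC1569 values.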
As to `CCCNC(C)C(=O)Nc1ccccc1C.Cl` (configuration not stated) [Prilocaine hydrochloride], the H1.0 immunofluorescence intensity was 96.2.

As to `COc1ccc(Cl)cc1C(=O)NCCc1ccc(S(=O)(=O)NC(=O)NC2CCCCC2)cc1` [Glyburide], the H1.0 immunofluorescence intensity is 109.

In the case of `Cc1nc(Nc2ncc(C(=O)Nc3c(C)cccc3Cl)s2)cc(N2CCN(CCO)CC2)n1` [Dasatinib], the H1.0 immunofluorescence intensity was 171 (active).

Consider `NCCCCC(NC(CCc1ccccc1)C(=O)O)C(=O)N1CCCC1C(=O)O` (configuration not stated) [Lisinopril], for which the H1.0 immunofluorescence intensity is 98.8.

Turning to `CC(=O)O.CSC(N)=NCCCC(N)C(=O)O` [S-Methyl-L-thiocitrulline acetate], the H1.0 immunofluorescence intensity is 97.5.

Turning to `CCCCCC=CCC=CCC=CCCCCCCC(=O)O` [8(Z), 11(Z), 14(Z)-Eicosatrienoic Acid], the H1.0 immunofluorescence intensity is 98.7.

Consider `Nc1nc(=O)c2ncn(COC(CO)CO)c2[nH]1` [Ganciclovir], for which the H1.0 immunofluorescence intensity is 99.6.

In the case of `CN(C)CCC=C1c2ccccc2COc2ccccc21.Cl` [Doxepin hydrochloride], the H1.0 immunofluorescence intensity is 97.5.

With `Nc1ncnc2n[nH]c(Nc3ccc(F)cc3)c12`, the H1.0 immunofluorescence intensity was 118.

Take `Br.CN1CCc2cc(O)c(O)cc2C(c2ccccc2)C1` (configuration not stated): the H1.0 immunofluorescence intensity is 105.

For the compound `Oc1cc(O)c2c(c1)OC(c1ccc(O)c(O)c1)C(O)C2` (single isomer, unassigned; (+)) [(+)-Catechine], the H1.0 immunofluorescence intensity is 88.4.

In the case of `O=C(O)c1cc(N(Cc2ccccc2O)Cc2cc(O)ccc2O)ccc1O` [Lavendustin A], the H1.0 immunofluorescence intensity was 97.9.
